From publication PMC4336329 (PLoS ONE, 2015) come the findings set out here.

About 14,000 (4.5%) of roughly 310,000 compounds showed an effect of 50% or more. The effect is printed as a negative number. What follows is part of a selection rich in strong results, with near analogues and random picks from the rest.
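Note: peak tail current of the secondary pulse compared with the same well before compound.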

Chain of human ether-à-go-go-related gene (hERG) potassium channel (Q12809 whole entry, looked up): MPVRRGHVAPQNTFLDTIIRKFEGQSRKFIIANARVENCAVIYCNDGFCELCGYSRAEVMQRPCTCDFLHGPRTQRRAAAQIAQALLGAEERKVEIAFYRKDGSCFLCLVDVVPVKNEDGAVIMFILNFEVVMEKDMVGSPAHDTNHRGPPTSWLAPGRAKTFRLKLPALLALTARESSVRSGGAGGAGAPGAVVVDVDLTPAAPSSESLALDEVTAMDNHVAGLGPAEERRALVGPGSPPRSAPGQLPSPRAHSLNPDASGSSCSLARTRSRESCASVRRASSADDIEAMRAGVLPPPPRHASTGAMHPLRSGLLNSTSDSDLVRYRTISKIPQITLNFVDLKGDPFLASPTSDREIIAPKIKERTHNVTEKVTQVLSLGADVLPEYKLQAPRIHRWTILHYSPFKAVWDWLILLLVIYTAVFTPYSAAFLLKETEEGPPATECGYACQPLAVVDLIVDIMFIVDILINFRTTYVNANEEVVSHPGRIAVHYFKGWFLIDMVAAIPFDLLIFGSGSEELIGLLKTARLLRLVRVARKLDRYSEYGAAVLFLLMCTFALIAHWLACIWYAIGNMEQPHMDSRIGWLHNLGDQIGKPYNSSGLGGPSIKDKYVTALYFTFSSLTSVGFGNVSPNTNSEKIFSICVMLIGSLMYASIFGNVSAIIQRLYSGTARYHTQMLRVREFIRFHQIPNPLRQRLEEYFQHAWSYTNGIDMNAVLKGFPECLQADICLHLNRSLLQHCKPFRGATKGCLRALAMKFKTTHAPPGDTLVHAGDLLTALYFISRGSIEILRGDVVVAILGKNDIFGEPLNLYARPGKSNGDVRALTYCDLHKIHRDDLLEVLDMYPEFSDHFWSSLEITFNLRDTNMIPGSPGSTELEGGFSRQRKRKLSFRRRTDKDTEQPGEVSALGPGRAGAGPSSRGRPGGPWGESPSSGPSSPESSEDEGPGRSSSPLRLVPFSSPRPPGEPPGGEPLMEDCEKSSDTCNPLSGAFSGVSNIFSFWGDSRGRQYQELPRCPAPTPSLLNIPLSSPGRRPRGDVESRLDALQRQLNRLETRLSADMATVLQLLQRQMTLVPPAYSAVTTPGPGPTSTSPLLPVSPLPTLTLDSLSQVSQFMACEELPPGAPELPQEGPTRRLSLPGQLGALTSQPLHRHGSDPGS

This experiment concerns the target human ether-à-go-go-related gene (hERG) potassium channel (human, UniProt Q12809). Nature of the experiment: primary screen, population patch clamp on CHO cells stably expressing hERG; higher = less effect of the substance.
For the molecule `CC(=O)Nc1ccc2c(c1)OCCOCCOc1cc(NC(C)=O)ccc1OCCOCCOCCO2`, the “hERG current change (%, negative = inhibition) at 10uM” value was -2.81%.
Take `O=C(NCCCN1CCOCC1)c1sc2cc(F)ccc2c1Cl`: the “hERG current change (%, negative = inhibition) at 10uM” value is reported as -44%.
Consider `CCOC(=O)N1CCN(C(=O)C(NC(=O)c2ccc(CC)cc2)C(C)C)CC1` (centres unmarked), for which the “hERG current change (%, negative = inhibition) at 10uM” value is recorded as -19.5%.
The value for `CCc1nc(SCc2ccccc2C)n[nH]1` was 26.9%; that for `COc1ccc(CCN2CCCC(CN(C)Cc3cc(OC)ccc3OC)C2)cc1` (centres unmarked) was -69.1%.
As to `CCOc1ccc2nc(N3CCCC(C(=O)NCCCN4CCOCC4)C3)sc2c1` (centres unmarked), the “hERG current change (%, negative = inhibition) at 10uM” value was -19.6%.
Consider `COc1ccc(/C=N/Nc2nc3ccccc3o2)cc1OC`, for which the “hERG current change (%, negative = inhibition) at 10uM” value is 13.3%.
The value for `Cc1cccc(CN2CCCC(C(=O)N3CCc4ccccc4C3)C2)c1.O=C(O)C(=O)O` (centres unmarked) was -51.3%; that for `CC(=O)N[C@@H](C)c1nc2ccccc2n1CCCN1CCN(c2nc(-c3ccc(C)cc3)cs2)CC1` was -56.2%.
As for `O=C(NCC1CCCN(C(=O)c2cc(Cl)ccc2F)C1)c1ccc(F)cc1` (centres unmarked), the “hERG current change (%, negative = inhibition) at 10uM” value amounted to -6.65%.
As to `O=C(Cc1ccc(NS(=O)(=O)c2ccc(F)cc2)cc1)NCc1ccccc1`, the “hERG current change (%, negative = inhibition) at 10uM” value is -16.4%.
As to `Cc1ccc2nc3c(cc(C(=O)NC4CCCCC4)c(=N)n3C3CCCCC3)c(=O)n2c1`, the “hERG current change (%, negative = inhibition) at 10uM” value is on record as -74.7%.
`COC(=O)COc1cccc(/C=N/NC(=O)CCSc2ccccc2)c1`: the “hERG current change (%, negative = inhibition) at 10uM” value came to -15.7%.
`O=C(CN1C(=O)/C(=C/c2ccccc2)Sc2ccccc21)NCCCN1CCOCC1`: the “hERG current change (%, negative = inhibition) at 10uM” value was -42.8%.
For `COc1ccccc1C(=O)Nc1ccc(CN2CCCCC2)cc1`, the “hERG current change (%, negative = inhibition) at 10uM” value came out at -28.4%.
As for `COc1ccccc1CC(=O)NC1CCN(Cc2ccccc2)CC1`, the “hERG current change (%, negative = inhibition) at 10uM” value was 1.52%.
Turning to `CN(CCCNC(=O)CCC(=O)N1CCOc2ccccc21)Cc1ccccc1`, the “hERG current change (%, negative = inhibition) at 10uM” value is reported as -30.7%.
Turning to `Cn1ncc2c(NNC(=O)c3ccccc3Cl)ncnc21`, the “hERG current change (%, negative = inhibition) at 10uM” value is given as 10.1%.
As to `CCOc1cccc(/C=N/Nc2ccc(S(=O)(=O)N(CC)CC)cn2)c1O`, the “hERG current change (%, negative = inhibition) at 10uM” value is given as 6.79%.
Regarding `O=C(Nc1ccc(Br)c(Br)c1)C1CCCO1` (centres unmarked), the “hERG current change (%, negative = inhibition) at 10uM” value was 3.39%.
To `CC(C)CCNC(=O)C1CCN(S(=O)(=O)c2ccc(-n3cnnn3)cc2)CC1` belongs -37.6%.
To `CN1CCC(=NNC(=O)COc2ccc(Cl)cc2)CC1` belongs 17.4%.
Regarding `Cc1ccccc1C1NS(=O)(=O)N=C1N` (centres unmarked), the “hERG current change (%, negative = inhibition) at 10uM” value is recorded as 23.3%.
Turning to `CCN1CCN(c2ccc(NC(=O)c3ccc4c(c3)OCO4)cc2)CC1`, the “hERG current change (%, negative = inhibition) at 10uM” value is given as -54.5%.
Regarding `CCCCCC(=O)N1CCN(CCN=CC2=C(O)CC(c3ccco3)CC2=O)CC1` (centres unmarked), the “hERG current change (%, negative = inhibition) at 10uM” value is -76.2%.
On to `Cn1c(=O)[nH]c(=O)c2c1nc(N(CCO)Cc1ccccc1)n2CCCc1ccccc1`, for which the “hERG current change (%, negative = inhibition) at 10uM” value is reported as -64.6%.
`CCOC(=O)c1ccc(COC(=O)CCc2nc(-c3ccccc3)c(-c3ccccc3)o2)cc1`: the “hERG current change (%, negative = inhibition) at 10uM” value is reported as 1.13%.
To `Cc1noc(C)c1COc1ccc(CC(=O)NC2CCCCCC2)cc1` belongs 39.5%; to `COc1ccc(/C=N/NC(=O)c2cc(-c3cccn3C)n[nH]2)cc1OC`, -27.5%; to `Cc1ccccc1Nc1nc(N)nc(CSc2ccccc2)n1`, -21%.
The value for `O=C(CC1C(=O)NCCN1C(=O)c1ccc([N+](=O)[O-])cc1)Nc1ccc(F)cc1` (centres unmarked) was -21.8%; that for `O=C(O)CCN1CCc2ccccc2C1c1ccncc1` (centres unmarked) was 13.2%.
As for `CS(=O)(=O)N1CCN(C/C=C/c2ccccc2)CC1`, the “hERG current change (%, negative = inhibition) at 10uM” value came out at 7.98%.
For the molecule `CCC(C)c1ccc(OCc2ccc(C(=O)OC)o2)cc1` (centres unmarked), the “hERG current change (%, negative = inhibition) at 10uM” value is -12.8%.
To `O=[N+]([O-])c1ccc(Cl)c(/C=N/N2CCN(Cc3ccccc3)CC2)c1` belongs -1.74%; to `O=C(CSc1c2c(nc3cc(Cl)ccc13)CCCC2)NCCN1CCOCC1`, 3.58%.
Consider `Cc1c(Cc2ccccc2)c(=O)oc2cc(OCC(=O)NCC(O)c3ccccc3)ccc12` (centres unmarked), for which the “hERG current change (%, negative = inhibition) at 10uM” value is on record as 28.7%.
For `O=C(Nc1ccncc1)c1cccc(S(=O)(=O)N2CCN(c3ccc(F)cc3)CC2)c1`, the “hERG current change (%, negative = inhibition) at 10uM” value was -82.9%.
Take `C=CCn1nnnc1SCC(=O)Nc1cccc(C(F)(F)F)c1`: the “hERG current change (%, negative = inhibition) at 10uM” value is 9.66%.
The value for `Clc1ccc(C2=C3CCCCn4c(-c5ccccc5)c[n+](c43)C2)cc1.[Br-]` was -82.1%; that for `O=C(c1cc2nc(-c3ccccc3)cc(-c3ccccc3)n2n1)N1CCCC1` was 9.99%; that for `CC(=O)N/C(=C/c1ccc2c(c1)OCO2)C(=O)O` was -2.32%.
Turning to `COC(=O)CSc1nsc(SCC(=O)OC)c1C#N`, the “hERG current change (%, negative = inhibition) at 10uM” value is 5.34%.
Regarding `O=C(c1ccc(F)cc1)N1C2CCC1CC(O)(c1ccc(F)cc1)C2` (centres unmarked), the “hERG current change (%, negative = inhibition) at 10uM” value was -20.6%.
`CN1CCN(CC(=O)N2c3ccccc3Sc3ccccc32)CC1`: the “hERG current change (%, negative = inhibition) at 10uM” value turned out to be -13.7%.
Turning to `Cc1cccn2c(=O)c3cc(C#N)c(=NC(=O)c4cccs4)n(CCCOC(C)C)c3nc12`, the “hERG current change (%, negative = inhibition) at 10uM” value was -80.7%.
To `COc1cc(NC(=O)COC(=O)Cn2cnc3c2c(=O)n(C)c(=O)n3C)cc(OC)c1` belongs 1.05%; to `O=C(COc1ccc(S(=O)(=O)N2CCOCC2)cc1)Nc1ccc(Cl)c(C(F)(F)F)c1`, -13.1%.
Take `O=C(NCc1ccc(F)cc1)c1c2c(nc3ccccc13)CCC2`: the “hERG current change (%, negative = inhibition) at 10uM” value was -21.1%.
On to `O=C1c2ccccc2C(=O)N1CCc1nc2ccccc2c(=O)n1CCCn1ccnc1`, for which the “hERG current change (%, negative = inhibition) at 10uM” value is -62.5%.
With `Cc1nn(-c2ccc(C(=O)OC(C)C)cc2)c(C)c1[N+](=O)[O-]`, the “hERG current change (%, negative = inhibition) at 10uM” value came to 4.98%.
For `CN(Cc1ccc(Cl)cc1)C(=O)c1ccc(S(=O)(=O)NCc2ccco2)cc1`, the “hERG current change (%, negative = inhibition) at 10uM” value is -51.8%.
To `CCc1ccccc1OCC(=O)OCC(=O)Nc1cc(C)on1` belongs -2.74%.
For `CCC(C)CCN1C(N(C)C)=NC[C@@H]1Cc1ccccc1` (some centres unmarked), the “hERG current change (%, negative = inhibition) at 10uM” value is on record as -22.5%.
As for `Cc1ccc(C(=O)N/C(=C\c2cccc([N+](=O)[O-])c2)C(=O)NCc2ccncc2)cc1`, the “hERG current change (%, negative = inhibition) at 10uM” value is reported as -73.3%.
Turning to `CCN(CC)S(=O)(=O)c1cccc(-c2nnc(SCC(=O)NC3CCCC3)n2N)c1`, the “hERG current change (%, negative = inhibition) at 10uM” value was 19%.
With `Cc1ccc2nc(SCC(=O)Nc3ccc(C(N)=O)cc3)[nH]c2c1`, the “hERG current change (%, negative = inhibition) at 10uM” value is reported as 3.74%.
Turning to `O=[N+]([O-])c1cnn(-c2nc(-c3ccccc3)cc(C(F)(F)F)n2)c1`, the “hERG current change (%, negative = inhibition) at 10uM” value stood at 8.82%.
Regarding `Cc1ccc2nc3c(c(C(=O)O)c2c1)CCC3`, the “hERG current change (%, negative = inhibition) at 10uM” value was 2.29%.
As for `Cc1cc(C)n2ncc(-c3cccc(Br)c3)c2n1`, the “hERG current change (%, negative = inhibition) at 10uM” value turned out to be 5.79%.
Regarding `CC(CCC(=O)Nc1nncs1)C(=O)O` (centres unmarked), the “hERG current change (%, negative = inhibition) at 10uM” value is given as -6.61%.
Consider `COc1ccc(CC2(CO)CCN(S(=O)(=O)c3sccc3C)CC2)cc1`, for which the “hERG current change (%, negative = inhibition) at 10uM” value was -20.9%.
